# A selection: hits, their analogues and other compounds. The true share with any hit is near 12%.
# G9a inh – inhibitors of human histone lysine methyltransferase G9a; hit rate 8.8% among 350,000; AID 504332; Potency, µM (titrated, usually from 102 µM), most hits filed as inhibitors; G9a H3K9 monomethylation, AlphaScreen, 2 h; note: nearly all actives have a fitted effect of over 75% in size
# Target sequence (Q96KQ7 913-1193 limits assumed): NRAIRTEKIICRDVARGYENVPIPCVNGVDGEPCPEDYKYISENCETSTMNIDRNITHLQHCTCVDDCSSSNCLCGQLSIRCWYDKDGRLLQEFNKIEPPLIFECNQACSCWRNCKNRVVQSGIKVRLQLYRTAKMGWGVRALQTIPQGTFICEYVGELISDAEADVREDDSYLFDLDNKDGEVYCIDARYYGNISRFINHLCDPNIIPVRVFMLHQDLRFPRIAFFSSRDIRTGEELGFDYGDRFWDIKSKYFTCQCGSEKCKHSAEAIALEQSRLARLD
#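 AlphaScreen detection with an anti-monomethyl H3K9 antibody quantified product after a 2 h room-temperature reaction containing 500 nM biotinylated H3K9 peptide, 20 µM SAM and 20 nM enzyme, which had been preincubated 15 min with compound.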
# PLK1 PBD block – PLK1 (human) polo-box domain binding inhibition; P53350; Plk1 PBD binding of FITC phosphopeptide, fluorescence polarization; Potency, µM, most hits filed as inhibitors; hit rate 2.8% among 360,000; note: series mostly up to about 57 µM; nearly all actives have a fitted effect of over 65% in size
# PI5P4Ka inh – PI5P4K alpha (human) kinase inhibition; AID 652105; P48426; PI5P4Kalpha enzyme, ADP-Glo luminescence, 60 min; stronger effect = lower value; max response, %; hit rate 1.2% among 330,000; active = max response of -50% or lower; inconclusive = between -30% and -50%; inactive = -30% or higher; note: value at the top dose of about 77 µM
#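 Human PI5P4Kalpha with substrate in 0.038 M HEPES pH 7.4, 0.28 mM EGTA, 0.1% CHAPS, 5% DMSO; reaction started with 5 microM ATP (final), 60 min at room temperature. ADP formed read by ADP-Glo luminescence.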
# JMJD2A Tudor – JMJD2A Tudor domain (human) inhibition. Potency, µM (doses to about 114 µM), usual class: inhibitors. AlphaScreen JMJD2A-Tudor / H3K4me3 peptide binding. hit rate 4.4% among 390,000; note: nearly all actives have a fitted effect of over 50% in size
# BAZ2B inh – BAZ2B (human) inhibition. AlphaScreen BAZ2B-H3K14Ac peptide displacement. Potency, µM (highest dose often 114 µM), usual class: inhibitors. hit rate 4.4% among 360,000; note: nearly all actives have a fitted effect of over 60% in size
#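 Protein-peptide AlphaScreen: BAZ2B 50 nM, b-H3K14Ac 50 nM, 1x PBS pH 7.4 + 0.01% Tween-20. Preincubation 30 min RT; cpd 30 min RT (top 110 uM); beads 20 min RT, light-protected.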
# HP1b chromo inh – inhibitors of HP1-beta chromodomain binding to methylated histone tails; hit rate 0.56% among 390,000; P83916; Potency, µM (series often up to 114 µM), most hits filed as inhibitors; AID 540317; AlphaScreen HP1-beta / biotin-H3K9me3 peptide binding; note: nearly all actives have a fitted effect of over 70% in size
# Target sequence (P83916 whole entry, looked up): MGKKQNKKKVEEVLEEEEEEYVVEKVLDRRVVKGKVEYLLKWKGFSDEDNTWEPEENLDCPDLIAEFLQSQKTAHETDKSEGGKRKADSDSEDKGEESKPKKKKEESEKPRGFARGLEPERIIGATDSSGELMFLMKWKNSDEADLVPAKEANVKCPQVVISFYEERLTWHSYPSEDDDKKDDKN
#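 AlphaScreen: HP1-beta (50 nM) preformed 30 min with biotin-H3(1-18)K9me3 peptide (50 nM) in PBS pH 7.4, 0.01% Tween-20. Compound added for 30 min at RT, then streptavidin donor/nickel chelate acceptor beads (10 ug/mL) for 30 min.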
# A number is an active result; . = inactive; ? = inconclusive; / = no result given; ! = not confirmed by another sample; [ ] = another dose, or the depositor's remark. Unless noted, calls come from the whole dose curve; as a rule, active = well fitted curve in the direction sought with a large enough effect; inconclusive = small, poorly fitted or top-dose-only effect, or another doubt; inactive = no such curve, though single readings can be large; an effect the other way counts as inactive or inconclusive.
SMILES,G9a inh,PLK1 PBD block,PI5P4Ka inh,JMJD2A Tudor,BAZ2B inh,HP1b chromo inh
CCCOc1ccc(OCCOCCNCc2ccccc2)cc1,32µM,.,.,18µM,?,?
Oc1ccc(N=Nc2n[nH]c(-c3ccccc3)n2)cc1,3.2µM,.,.,?,?,.
COc1ccc(CC(=O)OCC(=O)Nc2cc(S(=O)(=O)N3CCOCC3)ccc2N2CCCC2)cc1,40µM,.,.,.,.,.
C/C(=N/NC(=O)CSc1nc2ccccc2n1C)c1ccc(O)cc1,/,.,?,.,.,.
O=c1cc(CO)oc(C(Nc2ccccn2)c2cccc(F)c2)c1O (stereo not drawn),1.3µM,24µM,.,20µM,.,?
Cc1nn(-c2ccccc2)c(C)c1NC(=O)COC(=O)CC(C)c1ccccc1 (stereo not drawn),?,.,.,16µM,.,.
Cc1cc(F)ccc1S(=O)(=O)NCC(c1ccco1)S(=O)(=O)c1cccs1 (stereo not drawn),.,/,/,.,.,.
COCCn1c(=S)[nH]c2ncccc2c1=O,?,.,.,14.1µM,.,.
COc1ccc2nc(C)cc(SCC(=O)N/N=C/c3ccc(O)cc3O)c2c1,.,.,.,.,.,.
C=CCc1ccccc1OCC(O)CNC (stereo not drawn),50µM,.,.,.,.,.
Cc1ccc(C2CC2c2n[nH]c(=S)n2-c2cccc(C)c2)cc1 (stereo not drawn),14µM,24µM,.,.[11.4 µM],.,.
Cn1c(=O)c2sccc2n2c(CCCC(=O)NC3CCCCC3)nnc12,.,/,/,.,?,.
CC1(C(=O)NS(=O)(=O)Cc2cccc(Cl)c2)CCN1C(=O)CCc1ccccc1 (stereo not drawn),/,.,.,/,/,/
O=C(/C=C/c1ccc([N+](=O)[O-])cc1)/C=C/c1ccco1,10µM,/,/,/,28.2µM,/
CCc1ccccc1NNC(=O)c1snnc1C,2.8µM,.,.,.,.,.
CC1=C(C(=O)Nc2cc(C(=O)N3CCN(c4cccc(C)c4)C(C)C3)ccc2C)SCCO1 (stereo not drawn),35µM,.,.,?,?,.
CC1=C(/C=C/C(C)=C/C=C/C(C)=C/C(=O)O)C(C)(C)CCC1,50µM!,?,.,.,?,.
O=C(CSc1n[nH]c(-c2ccccc2)n1)NCCCc1ccccc1,.,/,/,.,.,.
COc1ccc(C(=O)NC(=S)N2CCN(C)CC2)cc1Br,45µM,.,.,.,.,.
Cc1c(OCc2nn[nH]n2)ccc2c3c(c(=O)oc12)CCC(C)C3 (stereo not drawn),50µM,.,/,.,.,.
COc1cc(/C=N/NC(=S)NCCc2ccccc2)cc(OC)c1OC,.,.,.,?,.,.
CC(C)c1ccc(NC(=O)CN2C(=O)COc3ccc(S(=O)(=O)N4CCCCC4)cc32)cc1,.,/,/,.,.,.
O=C(NCCC1CCCC1)c1cccs1,.,.,.,.,.,.
CCOc1ccc2nc(N=NC3=C(O)CC(C)(C)CC3=O)sc2c1,?,.,.,?,45µM,?
O=S1(=O)CC(N2CCN(CCO)CC2)CN1Cc1cn(Cc2ccc(C(F)(F)F)cc2)nn1 (stereo not drawn),/,.,.,/,/,/
SMILES,G9a inh,PLK1 PBD block,PI5P4Ka inh,JMJD2A Tudor,BAZ2B inh,HP1b chromo inh
CC(=O)OCC(NC(=O)C1CCCN1C(=O)OC(C)(C)C)C1OC(n2ccc(=O)[nH]c2=O)C(OC(C)=O)C1OC(C)=O (stereo not drawn),/,/,/,.,/,.
O=C(NCCN1CCCC1)c1ccc2c(c1)N(Cc1ccc(F)cc1)C(=O)c1ccccc1S2=O (stereo not drawn),40µM,.,.,.,.,.
O=C(CC(O)(c1ccccc1)c1ccccc1)Nc1ccccn1,/,.,.,.,/,.
Cc1ccc(S(=O)(=O)c2[nH]c(-c3ccccc3)nc2SCCC(=O)O)cc1,?,/,/,.,.,.
CCSc1nn(CC(=O)Nc2cccc(CC)c2)c(N)c1S(=O)(=O)c1ccccc1,.,/,/,.,?,.
COc1ccc(NC(=O)CCCN2C(=O)/C(=C\c3ccco3)SC2=S)cc1,.,.,?,.,?,.
Cn1nnc2c[n+](CC(=O)c3ccc(Cl)cc3)cc(Br)c21,?,.,.,.,.,.
CCOc1ccc(C2c3c(oc4cc(C)c(C)cc4c3=O)C(=O)N2CCCN2CCOCC2)cc1 (stereo not drawn),28.2µM,.,.,.,.,.
Cc1nnc(SCC(=O)N(CC(C)C)c2c(N)n(Cc3ccccc3)c(=O)[nH]c2=O)n1N,10µM,.,.,.,.,.
COc1ccc2oc(=O)c(C(=O)NCCc3c(C)[nH]c4c(C)cccc34)cc2c1,.,/,/,?,.,.
COC(=O)C1=C(C)NC(=O)/C1=C\c1cccs1,.,.,.,.,.,.
O=C(Nc1ccc(F)cc1Cl)C1Cc2ccccc2N1C(=O)c1ccccc1 (stereo not drawn),.,/,/,.,.,.
O=C(Nc1ccc2c(c1)OCO2)c1cc(C2CCCCN2C(=O)c2ccc3c(c2)CCO3)on1 (stereo not drawn),/,.,.,/,/,/
N#CC1=C2SCC(O)(c3ccccc3)N2C(=O)CC1c1cccs1 (stereo not drawn),50µM,.,/,.,?,.
CCCc1nc(SCC(=O)N2CCOCC2)c2c(C)c(C)sc2n1,.,.,.,.,.,.
CC(=O)NC(c1ccc(F)c(F)c1)c1nc(-c2ccccc2C)cs1 (stereo not drawn),/,.,.,/,/,/
CCN(CC)S(=O)(=O)c1ccc(NC(=O)CNC2CCCCC2)cc1,25.1µM,.,.,5.62µM,79.4µM,?
O=C(Nc1ccc2c(c1)OCO2)C1CCN(S(=O)(=O)c2cccs2)CC1,.[0.501 µM],.,/,?,?,.
Cc1c(C(=O)NC2CCC(C)CC2)oc2ccccc12 (stereo not drawn),.,.,.,.,.,.
Cc1nn(CC(=O)N2CCN(C34CC5CC(CC(C5)C3)C4)CC2)c(C)c1[N+](=O)[O-],25µM,.,.,.,.,.
CCN(CC)c1nn2c(=O)c(C(=O)NCc3cccc(OC)c3OC)cnc2s1,.,/,/,.,.,.
O=C(/C=C\c1ccco1)Nc1nc(-c2ccc3ccccc3c2)cs1,50.1µM,.,.,.,?,.
COc1ccc2nc(S(=O)Cc3ncc(C)c(OC)c3C)[nH]c2c1 (stereo not drawn),1.4µM,24µM,?,28µM,32µM,14µM
CCN1CCN(c2ccc(NC(=O)c3cccc(OCc4ccccc4)c3)cc2)CC1,?,.,.,.,.,.
CCOC(=O)c1nc(N/N=C/c2ccccc2)sc1Br,45µM,.,.,.,.,.
O=C(NCCCN1CCCC1=O)c1cc2nc(-c3ccco3)cc(C(F)(F)F)n2n1,?,.,.,.,.,.
